Laboratory results taken from PubChem BioAssay (NCATS).
Inconclusive results are not listed. The source made the active and inactive calls. Calls follow the shape of the dose curve; as a rule, active = well fitted curve in the direction sought with a large enough effect; inconclusive = small, poorly fitted or top-dose-only effect, or another doubt; inactive = no such curve, though single readings can be large; an effect the other way counts as inactive or inconclusive.

Legend:
[1] = qHTS of pediatric cancer cell lines to identify multiple opportunities for drug repurposing: Primary screen for control Hh wild type fibroblast cells (AID 1347106);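 also: a drop in luminescence marks cytotoxicity and a rise apparent proliferation; nearly all actives have a fitted effect of over 55% in size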
Method in brief: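 Viability after 48 h compound treatment at 37C, 500-1,000 cells/well, read as ATP luminescence with CellTiter-Glo. Primary screens used 11-point (MIPE, 0.78 nM-46 µM) or 8-point (NPC, 0.59 nM-46 µM) final concentrations; follow-up screens used 11-point dilutions.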

[2] = qHTS of pediatric cancer cell lines to identify multiple opportunities for drug repurposing: Primary screen for Rh30 cells (AID 1347107); also: nearly all actives have a fitted effect of over 75% in size
Method in brief: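 Cells (500-1,000/well) in growth media were settled 5 h at 37 degrees C, then given compounds for 48 h. Viability was read as CellTiter-Glo luminescence. Primary runs used MIPE at 11 points (0.78 nM-46 µM) and NPC at 8 points (0.59 nM-46 µM); follow-ups used 11 points.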

[3] = qHTS of pediatric cancer cell lines to identify multiple opportunities for drug repurposing: Primary screen for Rh41 cells (AID 1347108);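 also: luminescence drop marks cytotoxic hits; nearly all actives have a fitted effect of over 70% in size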
Method in brief: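 ATP-based luminescence (CellTiter-Glo) quantifies viability after a 48-hour exposure. Compounds are dosed across 8 or 11 final concentrations; DMSO and 2.3 µM bortezomib serve as controls.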

Measured: Potency
Also: series mostly up to about 46 µM.

CCCN(CCC)S(=O)(=O)c1ccc(C(=O)O)cc1
inactive: [1] | [2] | [3]

CCCCCCCC/C=C\CCCCCCCCN
inactive: [1] | [2] | [3]

CCCCNC(=O)NS(=O)(=O)c1ccc(N)cc1
inactive: [1] | [2] | [3]

CC(C(=O)O)c1cccc(Oc2ccccc2)c1 (stereo not drawn)
inactive: [1] | [2] | [3]

C/C=C/C=N/NC(=O)c1ccncc1
inactive: [1] | [2] | [3]

C=CCN1CCc2nc(N)sc2CC1
inactive: [1] | [2] | [3]

Cc1cccc(C)c1NC(=O)CN1CCCCCC1
inactive: [1] | [2] | [3]

CCOc1ccc(NC(C)=O)cc1
inactive: [1] | [2] | [3]

CC[N+](C)(CC)CCOC(=O)C(O)(c1ccccc1)C1CCCCC1 (stereo not drawn)
inactive: [1] | [2] | [3]

CCc1ccc(C(=O)C(C)CN2CCCCC2)cc1 (stereo not drawn)
inactive: [1] | [2] | [3]

CNCCc1ccccn1
inactive: [1] | [2] | [3]

NS(=O)(=O)Cc1noc2ccccc12
inactive: [1] | [2] | [3]

CC(=C(CCOC(=O)C(C)C)SSC(CCOC(=O)C(C)C)=C(C)N(C=O)Cc1cnc(C)nc1N)N(C=O)Cc1cnc(C)nc1N
inactive: [1] | [2] | [3]

O=C(O)CCC(=O)Nc1ccc(S(=O)(=O)Nc2nccs2)cc1
inactive: [1] | [2] | [3]

CCOc1cc(OCC)c(C(=O)CCC(=O)O)cc1OCC
inactive: [1] | [2] | [3]

C/C=C/c1ccc(O)c(OC)c1
inactive: [1] | [2] | [3]
